Screens (PubChem)
The list is not random: actives were taken first. Their share in the collection is about 21%.
RORgamma inh – qHTS for inhibitors of ROR gamma transcriptional activity. 310,000 compounds, 5.4% hits. Potency, µM (series often up to 53.6 µM), usual class: inhibitors. Drosophila S2 Gal4-RORgamma UAS-luciferase reporter, 20 h; further: nearly all actives have a fitted effect of over 60% in size
Target sequence (P51450 whole entry, looked up, the tested form may be a part): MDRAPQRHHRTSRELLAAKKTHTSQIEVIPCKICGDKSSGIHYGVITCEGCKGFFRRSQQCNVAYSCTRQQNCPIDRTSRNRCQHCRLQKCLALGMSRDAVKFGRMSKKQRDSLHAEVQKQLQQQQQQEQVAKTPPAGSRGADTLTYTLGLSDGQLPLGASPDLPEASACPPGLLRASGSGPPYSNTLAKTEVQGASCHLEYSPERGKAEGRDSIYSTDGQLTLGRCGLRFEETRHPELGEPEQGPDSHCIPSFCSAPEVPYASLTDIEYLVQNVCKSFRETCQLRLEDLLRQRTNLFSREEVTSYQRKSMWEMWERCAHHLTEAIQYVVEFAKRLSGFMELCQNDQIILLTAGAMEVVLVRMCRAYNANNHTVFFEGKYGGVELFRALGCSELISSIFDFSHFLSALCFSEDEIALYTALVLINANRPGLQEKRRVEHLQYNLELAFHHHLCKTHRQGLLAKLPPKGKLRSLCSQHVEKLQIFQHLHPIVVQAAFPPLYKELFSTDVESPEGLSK
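Luciferase reporter read in Schneider cells carrying Gal4-RORγ (mouse) and UAS-Photinus luciferase; cells given compound 1 h before 700 uM copper sulfate induction, then incubated 20 h at ambient temperature.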
ELG1 repair inh – qHTS screen for small molecules that inhibit ELG1-dependent DNA repair in human embryonic kidney (HEK293T) cells expressing luciferase-tagged ELG1 | HEK293T ELG1-luciferase reporter, luminescence, 16 h; DNA damage induced by 5-fluorouridine | Potency, µM (highest dose often 46.1 µM), actives largely listed as inhibitors | 330,000 compounds, 2.3% hits | AID 504467, 2011; further: nearly all actives have a fitted effect of over 55% in size
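Step one: seed 2,000 cells per well. Step two: pin-transfer compound or DMSO alongside 5-fluorouridine. Step three: incubate 16 hr, 37 °C, 5% CO2. Step four: add ONE-Glo, wait 30 min, read luminescence.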
VP16 counter – VP16 counterscreen qHTS for inhibitors of ROR gamma transcriptional activity; Drosophila S2 Gal4-VP16 UAS-luciferase, luminescence, 20 h; Potency, µM (doses to about 53.6 µM), actives largely listed as inhibitors; 310,000 compounds, 3.5% hits;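 further: Gal4-VP16 expression switched on by copper sulfate through the metallothionein promoter; nearly all actives have a fitted effect of over 50% in size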
TDP1 cell CPT – qHTS for Inhibitors of human tyrosyl-DNA phosphodiesterase 1 (TDP1): qHTS in cells in presence of CPT; chicken DT40 Tdp1-/-;hTDP1 cells + 20 nM CPT, ATP luminescence, 48 h; Potency, µM (doses to about 46.2 µM), usual class: inhibitors; 420,000 compounds, 12% hits; AID 686979, 2013; further: nearly all actives have a fitted effect of over 55% in size
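Chicken DT40 Tdp1-/- cells complemented with human TDP1, 400 cells/well, exposed to compounds plus 20 nM camptothecin for at least 48 h at 37 C; viability read as ATP content by CellTiter-Glo luminescence.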
DT40 TDP1 no CPT – qHTS for Inhibitors of human tyrosyl-DNA phosphodiesterase 1 (TDP1): qHTS in cells in absence of CPT. AID 686978, 2013. 420,000 compounds, 15% hits. Potency, µM (series often up to 46.2 µM), usual class: inhibitors. DT40 Tdp1-/- hTDP1 cells, no CPT, ATP luminescence, 48 h; further: nearly all actives have a fitted effect of over 55% in size
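Camptothecin absent (DMSO only). Human TDP1-complemented DT40 knockout cells, 400 cells/well, 37 °C for minimum 48 hr; ATP measured via CellTiter-Glo, 30 min dark incubation, luminescence.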
IL1B secr inh – qHTS for Inhibitors of Inflammasome Signaling: IL-1-beta AlphaLISA Primary Screen. THP-1 LPS/ATP IL-1B secretion, AlphaLISA, 16 h; hits give low values. activity change, % at 57.5 µM. 360,000 compounds, 4.7% hits. AID 743279, 2014; in the data active means activity change below about -50%; inconclusive means mostly about -30% to -49%
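Secreted IL-1B measured by AlphaLISA bead assay after 16 h compound exposure of THP-1 cells; compounds (final up to 57.5 uM) added 1 h before LPS (250 ng/mL) and ATP (1.25 mM) stimulation; lower signal means less secretion.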
Hits are given with their value. Unless noted, the call rests on the fitted dose curve; in most records, active means well fitted curve in the direction sought with a large enough effect; inconclusive means small, poorly fitted or top-dose-only effect, or another doubt; inactive means no such curve, though single readings can be large; an effect the other way counts as inactive or inconclusive.

`C=CCn1c(=S)[nH]c2ccc(Br)cc2c1=O` gave RORgamma inh 2.8µM, ELG1 repair inh inconclusive, VP16 counter 3.2µM, TDP1 cell CPT inconclusive, DT40 TDP1 no CPT inconclusive and IL1B secr inh inactive.
Screening c1cc(CNc2ccc3c(c2)OCO3)ccn1 returned RORgamma inh inactive, ELG1 repair inh inactive, VP16 counter inactive, TDP1 cell CPT inactive, DT40 TDP1 no CPT inactive and IL1B secr inh inactive.
For O=C(O)CC12CC3CC(C1)CC(n1ncc(N4CCC5(CC4)OCCO5)c(Cl)c1=O)(C3)C2 the results were RORgamma inh inactive, ELG1 repair inh 23µM, VP16 counter inactive, TDP1 cell CPT inactive, DT40 TDP1 no CPT inactive and IL1B secr inh inactive.
O=c1[nH]c2ccc([N+](=O)[O-])cc2[nH]1 was read as TDP1 cell CPT inactive, DT40 TDP1 no CPT inactive and IL1B secr inh inactive.
For CCc1nc2c(OCC(=O)C(C)(C)C)cccn2c1N(C=O)Cc1ccc(OC)cc1 the results were TDP1 cell CPT inactive, DT40 TDP1 no CPT inconclusive and IL1B secr inh inactive.
COc1ccc2cc(C(=O)C3CCCN(C(=O)/C=C/c4ccccn4)C3)ccc2c1 (stereo not drawn) was read as RORgamma inh inactive, ELG1 repair inh inactive, VP16 counter inactive, TDP1 cell CPT inconclusive, DT40 TDP1 no CPT 21µM and IL1B secr inh inactive.
For COCCNC(=O)C1(C)CCN(C(=O)/C=C/c2ccccc2)C1 (stereo not drawn) the results were TDP1 cell CPT inactive, DT40 TDP1 no CPT inactive and IL1B secr inh inactive.
COc1ccc(CCNC(=O)c2cc3c(=O)n4cccc(C)c4nc3n(CC3CCCO3)c2=N)cc1 (stereo not drawn) was read as RORgamma inh inactive, ELG1 repair inh inconclusive, VP16 counter inactive, TDP1 cell CPT 3.3µM, DT40 TDP1 no CPT 10µM and IL1B secr inh inactive.
For Nc1c(C(=O)NCc2ccccc2)sc2nc(N3CCOCC3)c3c(c12)CCCC3 the results were RORgamma inh inactive, ELG1 repair inh inconclusive, VP16 counter inactive, TDP1 cell CPT inconclusive, DT40 TDP1 no CPT 21µM and IL1B secr inh inactive.
Screening Cc1ccc(NC(=O)C(=O)NCC(c2ccc3c(c2)OCO3)N2CCN(c3ccccc3)CC2)cc1 (stereo not drawn) returned TDP1 cell CPT inactive and DT40 TDP1 no CPT inactive.
For O=C(c1ccc2n[nH]nc2c1)N1CCN(c2ccc(C(F)(F)F)cn2)CC1 the results were ELG1 repair inh inactive, TDP1 cell CPT 16µM, DT40 TDP1 no CPT inconclusive and IL1B secr inh inactive.
`Cc1ccc(Cc2c(-c3ccc(Br)cc3)nc3ccc(Cl)cn23)cc1` gave TDP1 cell CPT inconclusive, DT40 TDP1 no CPT inconclusive and IL1B secr inh inactive.
For COc1ccccc1C1=CC(=O)CC(C)(C)C1=O the results were ELG1 repair inh inactive, TDP1 cell CPT inactive, DT40 TDP1 no CPT inactive and IL1B secr inh inactive.
Screening CCCCCCn1c(N2CCN(c3cccc(Cl)c3)CC2)nc2c1c(=O)[nH]c(=O)n2C returned RORgamma inh inactive, ELG1 repair inh inconclusive, VP16 counter inactive, TDP1 cell CPT inconclusive, DT40 TDP1 no CPT 23µM and IL1B secr inh inconclusive.
CCCCCCCNC(=O)CN1N=C(c2ccc(C)cc2)CCC1=O was read as RORgamma inh inactive, ELG1 repair inh inactive, VP16 counter inactive, TDP1 cell CPT inactive, DT40 TDP1 no CPT inactive and IL1B secr inh inactive.
